SMILES strings stand for the structures. In all, about 420,000 compounds went through this assay and about 64,000 (15%) were called active. About 27% were inconclusive and are not listed. The call rests on the fitted dose curve; in most records, active means well fitted inhibition curve with a large enough effect; inconclusive means small, poorly fitted or top-dose-only effect; inactive means flat fitted curve, though single readings scatter. These entries were drawn from the full list. Entries that show only a call come without a potency.
Potency means the concentration at half of the fitted maximal effect.

The test is described as follows: qHTS for Inhibitors of human tyrosyl-DNA phosphodiesterase 1 (TDP1): qHTS in cells in absence of CPT. Further: nearly all actives have a fitted effect of over 55% in size. Conditions: DT40 Tdp1-/- hTDP1 cells, no CPT, ATP luminescence, 48 h; activity change, negative = growth inhibition: at 46.2 µM (top of the series). The essentials: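 Growth kinetics read by CellTiter-Glo luminescence after ≥48 hr at 37 °C. Cells: DT40 Tdp1-/- stably carrying human TDP1, 400 per well, compound exposure in the absence of CPT (DMSO vehicle).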
Consider `CCOc1ccc(C(C)=O)cc1COC(=O)CNC(=O)c1cccs1`, for which the Potency result is “inactive”. Then `Cc1ccccc1OCC(=O)NCC(=O)OCC(=O)c1ccc2ccccc2c1`, with “inactive”. On to `Cc1cccc(NS(=O)(=O)c2ccc(C)c(C(N)=O)c2)c1`, for which the Potency was 9.2 µM (active). Consider `CCSCc1nc(N)nc(NCCc2ccccc2)n1`, for which the Potency entry is “inactive”. Then `CCOC(=O)COn1c(=O)c(-c2ccc(OCC)cc2)[n+]([O-])c2ccccc21`, with “inactive”. `CS(=O)(=O)c1ccc2nc(NC(=O)CN3CCCCCC3)sc2c1`: the Potency entry was “inactive”. Take `COc1ccccc1C1/C(=C(/O)c2ccc(OC(C)C)cc2)C(=O)C(=O)N1c1cc(C)on1` (configuration not stated): the Potency result is “inactive”. For the compound `S=C(Cc1ccc(Cl)cc1)N1CCOCC1`, the Potency entry was “inactive”. Then `CC(C)CNC(=O)/C=C/C(=O)O`, with “inactive”; and `N#CC1=C(N)Oc2cc(N)ccc2C1c1ccccc1` (configuration not stated), with 18.4 µM (active).

On to `COc1ccccc1-c1nnc(SCC(=O)Nc2ccccc2)o1`, for which the Potency entry was “inactive”. With `COc1ccc(CCNC(=O)COC(=O)/C=C/c2cccs2)cc1OC` the entry was “inactive”. With `C/C(CCc1ccccc1)=N\NC(=O)c1ccc(CN2CCOCC2)cc1` the entry was “inactive”; with `O=C(CSc1n[nH]c(-c2ccccc2)n1)N1CCCCC1`, “inactive”. With `CC(C)(C)n1cnnc1Sc1ccc([N+](=O)[O-])cn1` the entry was “inactive”. For `CCCCc1ccc(NC(=O)NCc2cccnc2)cc1`, the Potency result was “inactive”. Regarding `CC1(C)OC(=O)C2=C(C[C@@H](C3CCCCC3)O[C@@H]2c2ccc(Cl)cc2)O1`, the Potency is 20.6 µM (active). Turning to `CCC(CC)C(=O)Nc1cc(C(=O)OC)cc(C(=O)OC)c1`, the Potency entry was “inactive”. With `CCOc1cc2[nH]c(=O)n(Cc3ccc(C(=O)NCCCN4CCCC4=O)cc3)c(=O)c2cc1OCC` the entry was “inactive”; with `Cc1cccc(-n2c(Cc3cc(=O)[nH]c(=O)[nH]3)nnc2SC(C)C)c1`, “inactive”; with `CCOC(=O)c1cccc(NC(=O)CCc2nnc3ccc(N4CCOCC4)nn23)c1`, “inactive”. Then `COc1ccc(N2CCN(C(=O)c3c(C)oc4nc(C)nc(N5CCCC5)c34)CC2)cc1`, with “inactive”. Then `CCOc1ccc(C2C(C(=O)Nc3ccc(Cl)cc3)=C(C)Nc3nc(C(F)(F)F)nn32)cc1` (configuration not stated), with 14.6 µM (active); and `O=C(O)Cc1ccc(NC(=O)c2cccs2)cc1`, with “inactive”. With `CN1CCN(S(=O)(=O)c2cccc(C(=O)Nc3sccc3C#N)c2)CC1`, the Potency result is “inactive”. With `COc1ccc(-c2ccc3[nH]c4c(c3c2)CCN2C[C@H]3[C@H](C)ON(C)[C@H]3C[C@@H]42)cc1` the figure was 20.6 µM (active). Take `Cc1ccc(CNS(=O)(=O)CCNC(=O)c2ccccc2)cc1`: the Potency entry is “inactive”. Then `CC(O)c1nc2c(c(=O)n(C)c(=O)n2C)n1C` (configuration not stated), with “inactive”; and `O=C(c1ccc(Cl)cc1)N1N=C(c2ccccn2)CC1(O)C(F)(F)F` (configuration not stated), with 14.6 µM (active); and `NC(=O)COc1ccccc1C(=O)NC12CC3CC(CC(C3)C1)C2`, with “inactive”.

For `COc1ccc(C)cc1NC(=O)CCC(=O)Nc1nnc(C(F)(F)F)s1`, the Potency result was “inactive”. With `CCOc1ccccc1C(=O)Nc1ccc(S(=O)(=O)N2CCCCC2c2cccnc2)cc1` (configuration not stated) the figure was 18.4 µM (active).

Turning to `CCn1nc(C)c(CNC(=O)C2CCC(=O)N(Cc3cccc(F)c3)C2)c1C` (configuration not stated), the Potency entry is “inactive”.

For the compound `COCC(=O)Nc1c(I)c(C(=O)NCC(O)CO)c(I)c(C(=O)N(C)CC(O)CO)c1I` (configuration not stated), the Potency result is “inactive”. With `CC(=O)NC(NC(=S)Nc1c(C)n(C)n(-c2ccccc2)c1=O)C(Cl)(Cl)Cl` (configuration not stated) the entry was “inactive”; with `COc1ccc2oc(=O)c(C(=O)N3CCCc4ccccc43)cc2c1`, “inactive”; with `COc1ccc(N2CCN(C(=O)c3cn(C)c4ccc(S(=O)(=O)N5CCOCC5)cc4c3=O)CC2)cc1`, “inactive”. Then `CC/C(=C(/c1ccccc1)c1ccc(OCC[N+](C)(C)C)cc1)c1ccccc1`, with 23.1 µM (active); and `CCOc1ccc(OCC)c(Nc2nc3ccccc3n3nnnc23)c1`, with “inactive”. Then `COC(=O)c1sc2[nH]c(=S)n(N)c(=O)c2c1C`, with “inactive”; and `CC(C)(C)NC(=O)CSC(=Nc1ccccc1F)NC#N`, with 16.4 µM (active); and `CCCCN(CC)C(=O)c1ccc2c(c1)OCO2`, with “inactive”.

For the compound `Cc1ccn2cc(-c3nonc3C)cc2c1`, the Potency result was “inactive”.

With `C=CCNC(=O)c1ccccc1NC(=O)c1ccc(Cl)c(S(=O)(=O)Nc2cccc(C)c2C)c1`, the Potency was 16.4 µM (active).

As to `O=C(COC(=O)c1ccc(F)cc1)Nc1ccc2c(c1)OCO2`, the Potency entry was “inactive”.

In the case of `O=C(O)/C=C/C(=O)Nc1ccc(F)cc1F`, the Potency result was “inactive”. Turning to `COc1ccc(OC)c(NC(=O)CSc2nc(N)c(-c3ccccc3)c(=O)[nH]2)c1`, the Potency result is “inactive”. With `C=CCNC(=O)c1cc(-c2ccccc2O)on1` the entry was “inactive”. Regarding `O=C(c1ccc(F)cc1)C1CCN(CCCCc2ccccc2)CC1`, the Potency is 26.6 µM (active).

As to `CCOC(=O)COc1ccc([N+](=O)[O-])cc1`, the Potency entry is “inactive”. Consider `O=C(Nc1ccc(F)cc1)N1CCN(c2ccc(F)cc2)CC1`, for which the Potency result is “inactive”. Then `CC(=O)c1cccc(NC(=O)CN2C(=O)c3cccnc3Oc3ccc(Cl)cc32)c1`, with 13 µM (active); and `CCCN(CCC)CCCNC(=O)Cn1cc2c(n1)-c1c(oc(C(=O)N3CCCC3)c1C)CC2`, with “inactive”; and `N#Cc1nc(/C=C/c2ccc(F)cc2)oc1NCc1ccc(F)cc1`, with “inactive”. With `COc1ccc(NC(=O)CSc2nc(C)cs2)cc1` the entry was “inactive”; with `CC(C)Cc1ccc(C(C)C(=N)N)cc1` (configuration not stated), 6.51 µM (active). Then `COC(=O)CN(c1nc(C)c(Cl)c(OC)n1)S(=O)(=O)c1ccc(C)cc1`, with “inactive”; and `Cc1nnc(SCC(=O)N2CCOCC2)[nH]c1=O`, with “inactive”.

Consider `COc1ccccc1CNC(=O)CCCN1C(=O)NC2(CCCC2)C1=O`, for which the Potency entry is “inactive”. Then `CCNC(=O)CC1C(=O)N(c2ccc(F)cc2)C(=O)N1Cc1ccc(C)cc1` (configuration not stated), with “inactive”; and `COc1ccccc1N(C)C(=O)c1cc(S(=O)(=O)N2CCc3ccccc32)cn1C`, with 25.9 µM (active); and `CC(=O)c1cccc(NC(=O)COc2ccc(S(=O)(=O)N3CCOCC3)cc2)c1`, with “inactive”.

As to `COC(=O)c1ccc2c(=O)n(CCN3CCOCC3)c(SCC(=O)Nc3cccc(OC)c3)nc2c1`, the Potency entry was “inactive”. With `CCCn1nc(Oc2nc(NC(C)C)nc(N(C)C)n2)ccc1=O` the entry was “inactive”; with `O=C(CCc1ccccc1F)N1CCN(c2ccccc2)CC1`, “inactive”. With `O=C(NCCc1ccccn1)c1cc(-c2ccc(Cl)cc2)nc2ccccc12` the figure was 18.4 µM (active); with `O=C1NC[C@H](CCCCN2C[C@H](Cc3ccccc3)N(Cc3ccccc3)C(=O)C2=O)N(CCc2ccc(O)cc2)C1=O`, “inactive”.

Source of the values: PubChem BioAssay AID686978 (National Center for Advancing Translational Sciences (NCATS), 2013).
